ELG1 repair inh = ELG1-dependent DNA repair inhibition; HEK293T ELG1-luciferase reporter, luminescence, 16 h; DNA damage induced by 5-fluorouridine; Potency, µM (doses to about 46.1 µM), usual class: inhibitors; 2.3% of 330,000 active; AID 504467; also: nearly all actives have a fitted effect of over 55% in size
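HEK293T cells expressing luciferase-tagged ELG1 (2,000/well) received 5-Fluorouridine plus compound or DMSO for 16 hr at 37 °C. Luciferase was read by ONE-Glo luminescence after 30 min at room temperature.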
SW480 rerep = DNA re-replication induction in SW480 cells; Potency, µM (top dose mostly 46.1 µM), actives largely listed as activators; SW480 DNA re-replication, Hoechst DNA content imaging, 48 h; 1.8% of 340,000 active; also: nearly all actives have a fitted effect of over 55% in size
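Cells (250 per well) received 23 nL compound or DMSO by pin tool and were kept 48 hr at 37 C, 5% CO2. Nuclei were then stained with Hoechst for 40 min and scanned for DNA content.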
MCF10A rereplic = induces DNA re-replication in MCF 10a normal breast cells; MCF 10A DNA re-replication, Hoechst nuclear intensity, 48 h; Potency, µM (highest dose often 46.1 µM), actives largely listed as activators; 2.9% of 350,000 active; AID 624296; also: nearly all actives have a fitted effect of over 50% in size
KB-3-1 cytotox = kills parental KB-3-1 adenocarcinoma cells | KB-3-1 viability, CellTiter-Glo ATP luminescence, 72 h | AID 1347075 | Potency, µM (series often up to 46.1 µM), usual class: cytotoxic | 1.4% of 400,000 active; also: nearly all actives have a fitted effect of over 60% in size
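Multi-concentration cytotoxicity screen in KB-3-1 cells grown in DMEM lacking phenol red with 10% FBS. After 72 h at 37 °C with compound, ATP-dependent luminescence was recorded.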
KB-V1 cytotox = KB-V1 MDR subline cytotoxicity | 3.4% of 400,000 active | Potency, µM (doses to about 46.1 µM), most hits filed as cytotoxic | KB-V1 MDR cells viability, CellTiter-Glo, 72 h | AID 1347076; also: nearly all actives have a fitted effect of over 60% in size
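In this primary screen, KB-V1 cells overexpressing P-gp are incubated with library compounds (lowest to highest concentration) for 72 h at 37 degrees C before a luminescent ATP viability read.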
Large screens that a line does not name were inactive; ! = not active in a repeat. A selection: hits, their analogues and other compounds. The true share with any hit is near 8.1%. Calls follow the shape of the dose curve; as a rule, active = well fitted curve in the direction sought with a large enough effect; inconclusive = small, poorly fitted or top-dose-only effect, or another doubt; inactive = no such curve, though single readings can be large; an effect the other way counts as inactive or inconclusive.

O=C(Nc1ccc(OC(F)F)cc1)c1nc(S(=O)(=O)Cc2ccccc2F)ncc1Cl	KB-3-1 cytotox inconclusive (no result: ELG1 repair inh, SW480 rerep, MCF10A rereplic)
COc1ccc(NC(=S)NC(=NS(=O)(=O)c2ccc(Cl)cc2)c2ccccc2)cc1	ELG1 repair inh inconclusive, SW480 rerep inconclusive, MCF10A rereplic inconclusive, KB-3-1 cytotox 21µM
CCCCn1c(NC(=O)c2ccccc2Cl)c(C#N)c2nc3ccccc3nc21	ELG1 repair inh 23µM, SW480 rerep 16µM, MCF10A rereplic 2.6µM, KB-3-1 cytotox inconclusive, KB-V1 cytotox inconclusive
Cc1cc(-c2cc(-c3ccc(Cl)cc3)nc(N)c2C#N)co1	SW480 rerep 7.3µM, MCF10A rereplic 2.6µM
COc1cc2c(cc1OC)C(CNC(=O)C=Cc1cc(OC)c(OC)c(OC)c1)C2 (stereo not given)	none (no result: ELG1 repair inh, SW480 rerep, MCF10A rereplic)
O=C(Nc1ccc(Nc2ccccc2)cc1)c1c(Cl)cccc1Cl	MCF10A rereplic 23µM (no result: ELG1 repair inh)
Cc1cc(N)n(-c2ccc(Cl)cc2)n1	none
CCCCn1c(N)c(N(CCOC)C(=O)C2CCN(S(=O)(=O)c3ccccc3)CC2)c(=O)[nH]c1=O	SW480 rerep inconclusive, KB-V1 cytotox inconclusive
CC(/C=C/c1ccc(N(C)C)cc1)=N/N=C1/NC(=O)CC(C(=O)Nc2ccc(Cl)cc2)S1 (stereo not given)	ELG1 repair inh inconclusive, SW480 rerep 20.6µM, MCF10A rereplic 6.51µM
COC(=O)c1ccc(/C(O)=C(\C#N)c2nc3ccccc3s2)cc1	ELG1 repair inh inconclusive, KB-V1 cytotox 8.2µM
C[C@@H]1COC(=O)[C@@H](Cc2ccc(F)cc2)CC/C=C\C[C@@H](CC(=O)NCCO)C(=O)N1	none
COCc1cc(C)n(CC(=O)NCc2ccccc2)c(=O)c1C#N	SW480 rerep 18.4µM, KB-V1 cytotox inconclusive
O=C1Nc2ccccc2C(=O)N(c2ccc3c(c2)OCCO3)C1C(=O)NC1CC1 (stereo not given)	none (no result: ELG1 repair inh, SW480 rerep, MCF10A rereplic)
C/C(=N\NC(=O)c1cc(-c2cccs2)nc2ccccc12)c1ccccn1	SW480 rerep 1.64µM, MCF10A rereplic inconclusive, KB-3-1 cytotox inconclusive
Cc1cc(C)n(CCC(=O)N/N=C/c2ccc(O)cc2)n1	none
O=C(Nc1ccc2oc(-c3ccccc3)nc2c1)c1ccc2c(c1)OCCO2	ELG1 repair inh inconclusive, SW480 rerep inconclusive, MCF10A rereplic 21µM, KB-3-1 cytotox inconclusive, KB-V1 cytotox 8.2µM
CCOC(=O)C1=C(C)N=C2c3ccccc3C(=O)C2C1c1ccc(Cl)cc1 (stereo not given)	ELG1 repair inh 21µM
COc1ccccc1-c1c(C(F)(F)F)oc2cc(OC(=O)c3ccccc3[N+](=O)[O-])ccc2c1=O	MCF10A rereplic inconclusive
CCOC(=O)[C@]12CCCC=C1N(Cc1ccc(Cl)cc1Cl)C(=O)[C@H](CC(=O)N1CCN(C(=O)c3ccco3)CC1)C2	KB-V1 cytotox inconclusive (no result: ELG1 repair inh, SW480 rerep, MCF10A rereplic)
O=C1CCC(c2ccccc2)=NN1	ELG1 repair inh inconclusive
Brc1ccc(Cn2c(-c3cncs3)nc3ccccc32)cc1	ELG1 repair inh inconclusive, KB-V1 cytotox 16.4µM
N#Cc1c(N)oc(-c2ccc3c(c2)OCO3)c1-c1ccc2c(c1)OCO2	KB-V1 cytotox 16µM
Cc1nn2c(C)c(C(=O)N3CCN(c4ccccc4)CC3)cnc2c1-c1ccccc1	none (no result: ELG1 repair inh, SW480 rerep, MCF10A rereplic)
Cc1n(Cc2ccccc2)c2ccccc2[n+]1Cc1ccccc1	ELG1 repair inh inconclusive, KB-3-1 cytotox 6.5µM
COc1ccc(CCNC(=O)CS(=O)(=O)Cc2nc(-c3cccc(Cl)c3)oc2C)cc1OC	none (no result: ELG1 repair inh, SW480 rerep, MCF10A rereplic)
COc1cccc(NC(=O)CSc2nc3ccccc3cc2Cc2ccccc2)c1	ELG1 repair inh inconclusive
CCN(C[C@H]1N[C@@](CC)(C(=O)OC)[C@H]2C(=O)N(Cc3ccccc3)C(=O)[C@@H]12)C(=O)c1ccc(F)cc1	ELG1 repair inh 16.4µM
CN(C)c1cccc(C(=O)OCCNC(=O)c2cccc(S(=O)(=O)N3CCOCC3)c2)c1	ELG1 repair inh 7.3µM
COc1cc(C)ccc1Oc1ccc([N+](=O)[O-])cc1	KB-V1 cytotox inconclusive (no result: ELG1 repair inh)
Cc1ccc(-c2cc(C(=O)N/N=C/c3ccccc3)n[nH]2)o1	ELG1 repair inh inconclusive
Cc1cc(C)c2c(=O)n(CC(=O)Nc3ccc(Cl)cc3)sc2n1	SW480 rerep inconclusive, MCF10A rereplic inconclusive
Cc1ccc(CNC(=O)C(Cc2ccccc2)NS(=O)(=O)c2cccs2)cc1 (stereo not given)	KB-V1 cytotox inconclusive
N#Cc1ccccc1OCC(=O)N1CCN(c2ccccc2F)CC1	none (no result: ELG1 repair inh, SW480 rerep, MCF10A rereplic)
CC(C)(C)NC(=O)C(CCc1ccccc1)n1c(=O)c(-c2cc3ccccc3[nH]2)nc2ccccc21 (stereo not given)	KB-V1 cytotox inconclusive (no result: ELG1 repair inh, SW480 rerep, MCF10A rereplic)
O=C(CCc1nc2ccccc2c(=O)[nH]1)Nc1ccc(Cl)c(Cl)c1	KB-V1 cytotox 20.6µM
COc1ccc(S(=O)(=O)N[C@@H](C)C(=O)OCC(=O)Nc2cc3oc4ccccc4c3cc2OC)cc1	ELG1 repair inh inconclusive
COc1ccc(/C=C/C(=O)Nc2ccc(S(=O)(=O)N3CCOCC3)cc2)c(OC)c1	ELG1 repair inh 23µM
O=C(CSc1ncnc2sc3c(c12)CCCC3)NC1CCS(=O)(=O)C1 (stereo not given)	KB-V1 cytotox 9.2µM
O=C(OCc1cc(=O)n2nc(C3CCCCC3)sc2n1)c1ccc(F)cc1	none (no result: ELG1 repair inh, SW480 rerep, MCF10A rereplic)
CCCC(=O)N(C1CC(C)C(C#N)(C#N)C1(C#N)C#N)N(C)C (stereo not given)	ELG1 repair inh inconclusive, SW480 rerep 4.61µM, MCF10A rereplic 2.91µM
CCOC(=O)CSc1ccc(-c2nc3cc(C)c(C)cc3[nH]2)cn1	ELG1 repair inh inconclusive
Clc1ccc2c(c1)-n1cc(-c3ccccc3)nc1CO2	none (no result: ELG1 repair inh, SW480 rerep, MCF10A rereplic)
CCOC(=O)c1ccc(NC(=O)CCc2nc(-c3ccc(C)cc3)no2)cc1	MCF10A rereplic 15µM
O=C(COC(=O)C1CCCCC1)NCc1ccc(Cl)cc1	none
Cc1cc(=O)[nH]c(SCC(=O)C23CC4CC(CC(C4)C2)C3)c1C#N	SW480 rerep inconclusive, MCF10A rereplic inconclusive, KB-3-1 cytotox inconclusive, KB-V1 cytotox 6.5µM
O=C(Nc1ccc2c(c1)OCO2)c1ccc2nc([C@@H]3O[C@H](CO)[C@H](O)[C@H](O)[C@H]3O)[nH]c2c1	none (no result: ELG1 repair inh, SW480 rerep, MCF10A rereplic)
CCCCn1c(=N)n(CCOc2ccc(C)cc2)c2ccccc21	ELG1 repair inh inconclusive, SW480 rerep 18µM, MCF10A rereplic inconclusive, KB-3-1 cytotox inconclusive, KB-V1 cytotox inconclusive
CCOC(=O)C(C)Sc1nc2c(c(-c3cccs3)c1C#N)CCC2 (stereo not given)	MCF10A rereplic 16µM
CCOc1ccc(-c2cc(C(=O)OC)nc3c2c(=O)n(C)c(=O)n3C)cc1	SW480 rerep inconclusive, MCF10A rereplic 23µM

Assay outcomes from PubChem BioAssay.
